# Hits are enriched below; roughly 1.2% of the tested compounds scored in any of these assays.
# GLS inhibitor = inhibitors of human glutaminase (GLS); O94925; GLS enzymatic activity, qHTS titration; Potency, µM (doses to about 45.5 µM), for the others: at the top dose activity change, negative = inhibition, actives largely listed as inhibitors; 410,000 tested, 0.21% active
#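 Enzyme dispensed in phosphate buffer (45 mM, pH 8.2, 0.02% Tween-20), compounds pinned in, then 1 mM L-glutamine solution and the glutamate oxidase–HRP–Amplex Red mix added; fluorescence read immediately and again after 30 min at room temperature.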
# IDH1 R132H inh = human IDH1 R132H inhibition; O75874; IDH1-R132H enzyme, NADPH consumption, diaphorase/resazurin fluorescence; Potency, µM (titrated, usually from 76.6 µM), inactives show top-dose activity change, negative = inhibition, actives largely listed as inhibitors; 390,000 tested, 0.093% active; AID 602179; note: nearly all actives have a fitted effect of over 65% in size
#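 IDH1-R132H (0.5 ug/mL) preincubated 30 min with compound, then NADPH (0.016 mM) and alpha-KG (2 mM) added; 80 min at RT, pH 7.5. Remaining NADPH coupled via diaphorase/resazurin to fluorescence (540/590 nm); concentration-response curves normalized to no-enzyme control.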
# rTrxR1 inhibitor = rat TrxR1 inhibition; 390,000 tested, 1% active; recombinant rTrxR1, NADPH fluorescence consumption, selenite substrate; AID 588453; Potency, µM (series often up to 114 µM), inactives show top-dose activity change, negative = inhibition, most hits filed as inhibitors; O89049; note: nearly all actives have a fitted effect of over 65% in size
# Target sequence (O89049 whole entry, looked up): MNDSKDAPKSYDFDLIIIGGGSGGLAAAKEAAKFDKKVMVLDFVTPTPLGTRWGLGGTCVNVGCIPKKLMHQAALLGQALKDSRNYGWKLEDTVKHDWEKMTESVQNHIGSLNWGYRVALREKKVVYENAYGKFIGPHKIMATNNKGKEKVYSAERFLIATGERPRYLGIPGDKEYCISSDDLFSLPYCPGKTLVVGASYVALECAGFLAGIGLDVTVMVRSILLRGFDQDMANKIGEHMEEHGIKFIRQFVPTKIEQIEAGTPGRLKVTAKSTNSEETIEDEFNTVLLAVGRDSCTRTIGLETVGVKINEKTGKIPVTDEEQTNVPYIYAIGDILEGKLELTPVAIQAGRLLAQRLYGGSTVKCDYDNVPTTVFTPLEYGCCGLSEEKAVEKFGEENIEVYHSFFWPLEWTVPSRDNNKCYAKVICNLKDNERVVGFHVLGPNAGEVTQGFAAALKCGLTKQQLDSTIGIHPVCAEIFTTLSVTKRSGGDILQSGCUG
#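 Rat TrxR1 (90 nM in the dispensed reagent) was pre-reduced with 400 uM NADPH for 5 min at room temperature, then incubated with compound for 15 min. After 400 uM selenite was added, NADPH fluorescence (Ex 340/Em 450 nm) was followed for 8 min.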
# TrxR1 substrate = substrates of rat thioredoxin reductase 1; O89049; purified TrxR1 substrate turnover, NADPH consumption readout; Potency, µM (series often up to 114 µM), inactives show top-dose activity change, negative = substrate turnover; 390,000 tested, 0.01% active; AID 588456; note: nearly all actives have a fitted effect of over 50% in size
#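 Rat TrxR1, dispensed at 90 nM, was prereduced with 400 uM NADPH (final) for 5 min at ~22 deg C, then incubated with compound 15 min before 400 uM selenite. A first-read NADPH fluorescence drop versus no-compound background flagged substrates.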
# * hit, by the source's call; i = inactive; u = inconclusive; x = not tested or not shown; [ ] = another dose, or the depositor's remark. Calls come from the whole dose curve; as a rule, active = well fitted curve in the direction sought with a large enough effect; inconclusive = small, poorly fitted or top-dose-only effect, or another doubt; inactive = no such curve, though single readings can be large; an effect the other way counts as inactive or inconclusive. % is set by controls: 0 for no effect and ±100 for the full control effect; potency is the fitted concentration of half-maximal effect.
SMILES,GLS inhibitor,IDH1 R132H inh,rTrxR1 inhibitor,TrxR1 substrate
Cc1ccc(S(=O)(=O)CC(=O)c2ccccc2)cc1,-4%,1%,35µM*,-6%
CC(=O)N(CCC(Cc1ccccc1)c1ccc2c(c1)OCO2)Cc1ccc(Cl)cc1 (stereo not drawn),-3%,7.4µM*,7%,-5%
CC1(OC(=O)C2CCCC2)C(=O)C=C2C=C(c3ccsc3)N(CCCCO)C=C2C1=O (stereo not drawn),-3%,10%,12%[57.1 µM],-8%[57.1 µM]
CC(=O)c1ccc(NC(=O)CCCC(=O)c2ccccc2)cc1,1%,-11%,30%,7%
CS(=O)(=O)c1ccc(C(=O)OCC(=O)NC2CCS(=O)(=O)C2)cc1[N+](=O)[O-] (stereo not drawn),1%,1%,7.9µM*,4%
Cc1ccc(NC(=O)c2nc(S(=O)(=O)Cc3ccc(F)cc3)ncc2Cl)cc1C,1%,-7%,2.8µM*,8%
COC(=O)Cc1c(C)c2ccc3c(c2oc1=O)CN(Cc1ccc(C)cc1)CO3,23%,14%,35µM*,i
CCCS(=O)(=O)c1ncc(Cl)c(C(=O)Nc2ccc(S(=O)(=O)Nc3ncccn3)cc2)n1,-11%,-1%,45µM*,-3%
C=Cc1ccc(CSc2nc(-c3ccccc3Cl)nc3c2Cc2c(CO)cnc(C)c2O3)cc1,-12%,-19%,-9%,-3%
CCOc1ccc(N(C(=O)Cn2nnc3ccccc32)C(C(=O)NCc2ccccc2)c2ccc(OC)cc2)cc1 (stereo not drawn),6%,-3%,28%,18%
Cc1cc(N2C(=O)C=CC2=O)c([N+](=O)[O-])cc1C,5%,5%,2.8µM*,10%
CCOC(=O)N1CCN(/[N+]([O-])=N/Oc2ccc([N+](=O)[O-])cc2[N+](=O)[O-])C(C)C1 (stereo not drawn),x,x,-12%,-1%
O=C(Cc1ccccc1)Nc1cccc(N2C(=O)C=CC2=O)c1,40%,1%,3.5µM*,0%
CC1(C)CC(=O)C(C2C3=C(CC(C)(C)CC3=O)Oc3ccccc32)C(=O)C1 (stereo not drawn),-5%,4%,56µM*,-6%
COc1cccc(NC(=O)Cc2ccccc2)c1,-3%,11%,16%[57.1 µM],-7%[57.1 µM]
CN(CCO)c1cc(N2CCCCC2)c2nonc2c1[N+](=O)[O-],-2%,4%,45µM*,-18%
CCS(=O)(=O)c1ncc(Cl)c(C(=O)N2CCN(c3ccc(OC)cc3)CC2)n1,13%,x,3.2µM*,6%
S=c1nc[nH]c2c1cnn2-c1ccccc1,1%,-1%,3%,4%
CCCCCCC(=O)N(O)C1CC(=O)N(c2ccc(F)cc2)C1=O (stereo not drawn),-13%,1%,3.5µM*,12%[57.1 µM]
CC1(OC(=O)C2CCCC2)C(=O)C=C2C=C(c3ccsc3)N(Cc3ccco3)C=C2C1=O (stereo not drawn),12%,17%,32µM*,-2%
C=C(CN(C)C)C(=O)c1cc(C)ccc1C,38%,2%,1.8µM*,9%[57.1 µM]
O=C(CC(Cl)(Cl)Cl)N1CCN(/[N+]([O-])=N/Oc2ccc([N+](=O)[O-])cc2[N+](=O)[O-])CC1,x,x,u,-2%
O=C(CN1C(=O)c2ccccc2C1=O)NC1CCS(=O)(=O)C1 (stereo not drawn),-3%,-13%,x,x
CSc1ncc(Cl)c(C(=O)Nc2ccccc2C)n1,2%,-5%,8%[57.1 µM],10%[57.1 µM]
CN(CC(=O)N1CCOCC1)Cc1c(Cl)cccc1NC(=O)c1ccccc1,-2%,x,x,x
SMILES,GLS inhibitor,IDH1 R132H inh,rTrxR1 inhibitor,TrxR1 substrate
Cc1ccc(C)c(N2CCN(C(=O)CCn3c(=O)c4cccn4c4cccnc43)CC2)c1,-9%,0%,16%,1%
Cc1ccc(N2C(=O)C3C4C=CC(CNC(=S)Nc5ccc(F)cc5)(O4)C3C2=O)cc1 (stereo not drawn),7%,-5%,16µM*,-12%
COc1ccc(C(C)=O)cc1COC(=O)c1ccc(S(=O)(=O)N(C)C)cc1,2%,4%,45µM*,5%
CCCN(CCC)C(=O)Cn1c(SCc2cccc(C(F)(F)F)c2)nc2cccnc21,-3%,-10%,u,-1%
CCCS(=O)(=O)c1ncc(Cl)c(C(=O)N(Cc2ccccc2)Cc2ccco2)n1,6%,4%,1.8µM*,12%[0.457 µM]
Cc1ccc(C(CC(=O)Nc2ccc(C)cc2C)N2Cc3ccccc3C2=O)cc1 (stereo not drawn),-10%,-8%,12%,-6%
COc1cccc(CNc2ccc3[nH]c(=O)[nH]c3c2)c1OCc1ccccc1Cl,25%,-1%,2%,-3%
O=C(CSc1nnc(C2CCCCC2)n1-c1ccccc1)NCc1ccco1,20%,-3%,13µM*,13%
CCCCNC(=O)CS(=O)Cc1nc(-c2cccs2)oc1C (stereo not drawn),-4%,5%,6.3µM*,5%[57.1 µM]
Cc1c(CCC(=O)NCCc2ccccc2)c(=O)oc2c(C)c(O)ccc12,7%,-16%,47%,48%
CCOc1cc(/C=C2\CN(CC)C/C(=C\c3ccc(O)c(OCC)c3)C2=O)ccc1O,13µM*,2%,u,-13%
O=C1C(Cl)=C(NS(=O)(=O)c2ccc([N+](=O)[O-])cc2)C(=O)c2ccccc21,0%,4%,0.79µM*,-13%
CC(=O)Oc1oc(-c2ccccc2)nc1C=Nc1ccccc1,u,-1%,40µM*,-13%
CC(=O)NC(=S)Nc1ccc(NC(=S)NC(=O)/C=C/c2ccco2)cc1,-5%,4%,-43%,-9%
Nc1ccc(/C=C/c2ccnc3ccccc23)cc1[N+](=O)[O-],x,x,1%,-4%[0.0914 µM]
Cc1ccc(C(=O)NC(C#N)=C(Cl)Cl)cc1,11%,-9%,3.2µM*,2%[57.1 µM]
Cc1c(S(=O)(=O)c2ccccn2)c(N)n(Cc2cccc(Cl)c2)c1C,3%,-1%,20µM*,3%
O=C(Nc1ccc(Br)cc1)NC1CCCCCCC1,-18%,5%,21%,1%
